An excerpt weighted towards active compounds, which were near 4.2% of everything screened.
MCF10A rereplic – A quantitative high throughput screen for small molecules that induce DNA re-replication in MCF 10a normal breast cells; MCF 10A DNA re-replication, Hoechst nuclear intensity, 48 h; Potency, µM (top dose mostly 46.1 µM), for inactives: at the top dose activity, positive = re-replication, actives largely listed as activators; 350,000 tested, 2.9% active; AID 624296, 2012; note: % of control where 0% means no effect; nearly all actives have a fitted effect of over 50% in size
A-T KAP1 phos – qHTS Assay for Identifying a Potential Treatment of Ataxia-Telangiectasia. Potency, µM (titrated, usually from 57.5 µM), without a hit: at the highest dose activation, actives largely listed as activators. 320,000 tested, 0.19% active. F2112 A-T fibroblasts, KAP-1 phosphorylation AlphaLISA; neocarzinostatin DNA damage 30 min before lysis; note: % of control where 0% means no effect; nearly all actives have a fitted effect of over 45% in size
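ATM-like activity read as KAP-1 phosphorylation via AlphaLISA donor/acceptor antibody pairs after lysis and 6 hr at 25C. Cells were ATM-null patient fibroblasts (F2112, hTERT), dosed 60 min, then exposed to the DSB inducer NCS for 30 min.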
Mito fusion act – qHTS Assay for Small Molecule Inhibitors of Mitochondrial Division or Activators of Mitochondrial Fusion. S. cerevisiae fusion-defective mutant growth rescue, CellTiterGlo 48 h. Potency, µM (titrated, usually from 46.1 µM), inactives show at the highest dose growth rescue (activation), hits mostly activators. 320,000 tested, 0.23% active. AID 485298, 2010; note: % of control where 0% means no effect; nearly all actives have a fitted effect of over 45% in size
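Yeast fusion mutant, YPEG (non-fermentable carbon), compound, 48 h at 37C non-permissive; CellTiterGlo added, 10 min RT, luminescence read. Rescued growth = division inhibition.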
SW480 rerep – A quantitative high throughput screen for small molecules that induce DNA re-replication in SW480 colon adenocarcinoma cells. SW480 DNA re-replication, Hoechst DNA content imaging, 48 h. Potency, µM (top dose mostly 46.1 µM), for inactives: at the highest dose re-replication activation, actives largely listed as activators. 340,000 tested, 1.8% active. AID 624297, 2012; note: % of control where 0% means no effect; nearly all actives have a fitted effect of over 55% in size
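First, 250 cells per well were seeded. Next, compound or vehicle (23 nL) was pinned in, plates sat 48 hr at 37 C. Finally Hoechst was added for 40 min before fluorescence scanning.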
a7 integrin act – qHTS for Activators of Integrin-Mediated Alleviation for Muscular Dystrophy; alpha7betagal myoblasts, beta-gal FDG fluorescence, 48 h; Potency, µM (series often up to 38.3 µM), for the others: at the highest dose activation, usual class: activators; 350,000 tested, 0.064% active; AID 624291, 2012;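 note: 100% = response of the positive control SU9516; nearly all actives have a fitted effect of over 60% in size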
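Alpha7betagal+/- myoblasts (passage 13) were plated 16-24 hr, then exposed to compounds (1:260 dilution of DMSO stock) for 48 hours at 37C. After MPER lysis, β-galactosidase reporter activity was read as FDG fluorescence (ex 480/em 540) after 30 minutes.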
An asterisk follows results filed as active; ? = inconclusive; nt = no result given; [ ] = remark or other dose. Calls come from the whole dose curve; as a rule, active = well fitted activation curve with a large enough effect; inconclusive = small, poorly fitted or top-dose-only effect; inactive = no such curve, though single readings can be large or run the other way. Potency is the fitted concentration of half-maximal effect.

SMILES	MCF10A rereplic	A-T KAP1 phos	Mito fusion act	SW480 rerep	a7 integrin act
Cc1cc(C)c(NC(=O)C(C)c2cccc(C(=O)c3ccccc3)c2)c(C)c1 (stereo not given)	?	-13.5%	-2.9%	?	-9.4%
CCOC(=O)c1cc(NC(=O)c2ccco2)ccc1N1CCOCC1	6.3%	0.2%	5.3%	-2.7%	0.0%
COc1ccccc1S(=O)(=O)Nc1ccc(-c2nnc3n2CCCCC3)cc1	-8.4%	3.55µM*	5.9%	-0.8%	21.0%
COc1ccc(N2CCN(C(=O)c3ccc4c(c3)CC(c3ccccc3)OC4=O)CC2)cc1 (stereo not given)	3.7%	10.0%	1.9%	-22.8%	6.4%
O=C1NC(=O)C2(CCCc3ccccc32)N1 (stereo not given)	-0.5%	6.1%	0.8%	-3.0%	0.0%
Cc1ccc2c(c1)C(c1ccccc1)N(C(=O)CC(C)C)CC(=O)N2 (stereo not given)	-5.9%	3.55µM*	-21.7%	-4.7%	20.3%
O=C(C#Cc1ccccc1)c1ccco1	?	-5.6%	-54.6%	5.8µM*	-55.6%
O=c1[nH]c2ccc(Br)cc2c(=O)o1	nt	nt	nt	nt	-15.0%
COc1ccc(CCN2C(=O)CSC2c2ccc(OC)c(OC)c2)cc1OC (stereo not given)	2.7%	-3.5%	-1.1%	-14.6%	-34.2%
COc1ccccc1-n1c(SCC(=O)Nc2ccc(Br)cc2)nc(O)cc1=O	2.3%	1.1%	0.4%	1.5%[9.22 µM]	21.6%
COc1cc(OC)cc(-c2c(-c3cccs3)c3cc(-c4ccc(C(N)=O)cc4)ccc3n2C)c1	16.4µM*	-5.8%	nt	?	1.1%
COc1cc2c(cc1OC)C(c1ccccc1O)N(C1CC(=O)N(c3ccccc3)C1=O)CC2 (stereo not given)	9.7%	5.1%	-5.7%	-2.3%	12.9%
Cc1cc(C)cc(N(CCC(=O)Nc2nnc(C3CC3)s2)S(=O)(=O)c2ccc(Cl)cc2)c1	?	6.7%	7.9%	23.1µM*	-10.9%
Cc1ccc(NC2=Nc3ccccc3N3C2=Nc2c(c(C)nn2-c2ccccc2)C3c2ccc(O)c(O)c2)cc1 (stereo not given)	?	6.3%	22.7%	9.2µM*	-61.5%
Cc1cccc(-c2noc(CN(C(=O)c3ccc4c(c3)OCO4)C(C)C)n2)c1	0.1%	3.5%	14.8%	3.2%	-5.0%
CCN1CCN(CC(=O)c2ccc(OC)cc2)CC1	2.06µM*	-5.9%	4.5%	-55.1%	-17.7%
C[C@H](CO)N1C[C@H](C)[C@H](CN(C)C(=O)Nc2ccccc2)OCc2cnnn2CCCC1=O	nt	nt	nt	nt	18.9%
CC(C)C[C@H](NC(=O)c1nc[nH]c1C(=O)NC1CCN(C(=O)OC(C)(C)C)CC1)C(=O)OC(C)(C)C	13µM*	-17.1%	7.0%	0.6%	-31.3%
COc1cc([N+](=O)[O-])ccc1N1C(=O)C2C3C=CC(C4CC34)C2C1=O (stereo not given)	-0.7%[9.22 µM]	-1.2%	2.7%	-113.0%	-16.3%
Cc1ccc(C(O)c2nccn2C)o1 (stereo not given)	5.8µM*	nt	-0.7%	10.4%	-27.7%
COc1ccc(CN2C(=O)C(CC(=O)NCc3cccs3)CC(C(=O)N3CCOCC3)=C2C)cc1 (stereo not given)	nt	nt	nt	nt	-7.8%
CN(Cc1ccccc1)C(=O)c1cccc(N2C(=O)C3CC=CCC3C2=O)c1 (stereo not given)	?	3.16µM*	10.0%	-8.1%	-4.1%
CC(NCC(O)COCCC12CC3CC(CC(C3)C1)C2)c1ccccc1 (stereo not given)	?	1.7%	-28.1%	?	-61.7%
CCOc1ccccc1CNC(=O)C1CCN(S(=O)(=O)N2CCC(C)CC2)CC1	nt	nt	nt	nt	-0.8%
COC(=O)C1=NNC2(C)C(=O)N(c3ccc(C)cc3)C(=O)C12 (stereo not given)	0.8%	-0.8%	-2.9%	-3.0%	10µM*
SMILES	MCF10A rereplic	A-T KAP1 phos	Mito fusion act	SW480 rerep	a7 integrin act
CCOC(=O)c1c(-c2ccc(OC)cc2)oc2cc(Br)c(O)cc12	14.6µM*	4.3%	11.5%	0.3%	-23.5%
CN(C)c1ccc(C=NNC(=O)c2cccc3ccccc23)c(Cl)c1	18.3%	nt	nt	18.4µM*	-10.6%
CCc1sc(C(=O)Nc2nc(C)cs2)cc1C	12.1%	5.5%	-5.6%	-1.1%	?
COC(=O)c1cccc(Nc2c3c(nc4ccccc24)CCC3)c1	?	-2.4%	6.7%	?	6.2%
CNC(=O)C[C@H]1C(=O)N(c2ccc(Br)cc2)C[C@@H]1C	nt	nt	nt	nt	19.5%
CCCCCCc1cc2cc(C(=O)NC)c(=N)oc2cc1O	?	3.6%	1.2%	12.6µM*	11.6%
COc1ccc(C2(C)NC(=O)N(CC(=O)Nc3ccc(-c4nc5ccc(C)cc5s4)cc3)C2=O)cc1 (stereo not given)	18.4µM*	4.1%	1.2%	?	-11.5%
CCN(CC)S(=O)(=O)c1cccc(NC(=O)c2cc(-c3cccs3)nn2-c2ccccc2)c1	-47.6%	2.6%	0.2%	8.2µM*	-17.0%
CC(=O)[C@@H]1[C@@H](C(=O)c2ccc(C)cc2)[C@]2(C(=O)Nc3ccccc32)[C@H]2C=Cc3cc(F)ccc3N12	16.4µM*	-1.8%	-0.5%	?	-30.2%
COC(=O)/C(=C\c1ccc(O)cc1)c1nc2ccccc2[nH]1	16.4µM*	3.5%	-1.7%	2.59µM*	18.5%
CCCCn1c(-c2cccnc2)nc2cc3[nH]c(=O)c(C(C)C)nc3cc21	20.6%	6.8%	-0.1%	-3.9%	-15.9%
CCC(C)(C)C1CCC(NC(=O)c2ccc(S(=O)(=O)N3CCOCC3)cc2)CC1 (stereo not given)	6.51µM*	1.0%	16.0%	-3.2%	26.9%
CCn1c(SCC(=O)NCc2ccccc2)nc2nc3c(cc2c1=O)CCCC3	10.4%	3.3%	-2.5%	-0.1%	12.9%
CCN(CC)C(=O)C1CCN(S(=O)(=O)c2ccc(C3CNC(=O)C3)cc2)CC1 (stereo not given)	0.3%	1.7%	-7.3%	-6.5%	-4.4%
COC(C[C@@H]1O[C@H]1C(=O)[C@@H](C)OCc1ccccc1)OC	?	nt	nt	23.1µM*	9.6%
COc1ccc(NC(=O)c2ccccc2)c([N+](=O)[O-])c1	?	11.3%	5.9%	?	?
N#CCC(=O)Nc1sc2c(c1C(N)=O)CCCC2	23.1µM*	-3.4%	0.0%	-1.2%	6.6%
Cc1nc(N2CCN(C)CC2)c2sc(=S)n(-c3ccccc3)c2n1	7.6%	-0.8%	-8.8%	1.6%	16.6%
S=c1[nH]nc(-c2cc(-c3ccccc3)n[nH]2)n1/N=C/c1cccc(Cl)c1	23.1µM*	0.0%	2.8%	?	?

Screening data deposited in PubChem BioAssay by National Center for Advancing Translational Sciences (NCATS).
